CtBP-E1A blk: CtBP/E1A binding inhibition; AlphaScreen GST-E1A/His-CtBP binding, 1536-well; hits give low values; 0.49% of 340,000 active; activity change, % (no concentration beside the values); AID 651724; in the data active = activity change below about -65%; inconclusive = mostly about -30% to -63%; note: % is set by controls: 0 for no effect and ±100 for the full control effect
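GST-E1A and His-tagged CtBP (125 nM each as 5X stock) were preincubated with pin-transferred compound for 2 h at 37 °C in the dark, then glutathione donor and nickel acceptor beads were added for 1 h before AlphaScreen reading.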
G9a block: inhibitors of human histone lysine methyltransferase G9a | Q96KQ7 | Potency, µM (series often up to 102 µM), without a hit: at the top dose activity, negative = inhibition, actives largely listed as inhibitors | G9a H3K9 monomethylation, AlphaScreen, 2 h | 8.8% of 350,000 active; note: potency is the fitted concentration of half-maximal effect; % is set by controls: 0 for no effect and ±100 for the full control effect; nearly all actives have a fitted effect of over 75% in size
Target sequence (Q96KQ7 913-1193 limits assumed): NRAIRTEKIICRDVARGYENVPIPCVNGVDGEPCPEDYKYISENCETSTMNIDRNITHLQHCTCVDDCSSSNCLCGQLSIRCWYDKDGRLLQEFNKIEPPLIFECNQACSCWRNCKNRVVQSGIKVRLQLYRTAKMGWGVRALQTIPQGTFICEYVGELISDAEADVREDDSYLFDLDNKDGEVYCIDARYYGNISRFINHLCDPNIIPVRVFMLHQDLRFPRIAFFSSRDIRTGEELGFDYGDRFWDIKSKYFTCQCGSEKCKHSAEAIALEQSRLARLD
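Quantitative HTS format: methyltransferase activity on a biotin-tagged H3K9 peptide is measured by AlphaScreen, using a rabbit anti-monomethyl-H3K9 antibody with streptavidin donor and anti-IgG acceptor beads. Final levels are 20 nM enzyme, 500 nM peptide, 20 uM SAM; 2 h RT.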
HP1b chromo inh: blocks HP1-beta chromodomain binding to methylated histone tails. 0.56% of 390,000 active. AID 540317. Potency, µM (titrated, usually from 114 µM), for inactives: top-dose activity change, negative = inhibition, actives largely listed as inhibitors. AlphaScreen HP1-beta / biotin-H3K9me3 peptide binding. P83916; note: potency is the fitted concentration of half-maximal effect; nearly all actives have a fitted effect of over 70% in size
Target sequence (P83916 whole entry, looked up): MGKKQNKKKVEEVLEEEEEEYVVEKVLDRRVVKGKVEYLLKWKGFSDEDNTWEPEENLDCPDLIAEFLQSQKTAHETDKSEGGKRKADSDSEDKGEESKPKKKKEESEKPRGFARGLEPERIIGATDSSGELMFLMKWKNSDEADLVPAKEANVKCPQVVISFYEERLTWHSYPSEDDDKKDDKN
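HP1-beta protein (50 nM final) preincubated 30 min at room temperature with biotinylated H3(1-18)K9me3 peptide (50 nM) in PBS pH 7.4, 0.01% Tween-20, then compound added for 30 min. AlphaScreen streptavidin donor/nickel chelate acceptor beads (10 ug/mL final), 30 min dark, luminescence read.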
BAZ2B inh: BAZ2B (human) inhibition; AlphaScreen BAZ2B-H3K14Ac peptide displacement; Potency, µM (top dose mostly 114 µM), without a hit: at the highest dose activity change, negative = inhibition, most hits filed as inhibitors; 4.4% of 360,000 active; AID 504333; note: potency is the fitted concentration of half-maximal effect; % is set by controls: 0 for no effect and ±100 for the full control effect; nearly all actives have a fitted effect of over 60% in size
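BAZ2B 50 nM plus b-H3(5-23)K14Ac 50 nM, PBS pH 7.4/0.01% Tween-20, 30 min RT; compound added (max 110 uM), 30 min RT; streptavidin donor/Ni-chelate acceptor beads 10 ug/mL final, 20 min dark; AlphaScreen read.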
JMJD2A Tudor: blocks the human JMJD2A Tudor domain; 4.4% of 390,000 active; O75164; AlphaScreen JMJD2A-Tudor / H3K4me3 peptide binding; AID 504339; Potency, µM (highest dose often 114 µM), inactives show at the highest dose activity change, negative = inhibition, usual class: inhibitors; note: potency is the fitted concentration of half-maximal effect; % is set by controls: 0 for no effect and ±100 for the full control effect; nearly all actives have a fitted effect of over 50% in size
Six1-Eya2 inh: Six1/Eya2 interaction inhibition; Q15475+O00167; AlphaScreen GST-Six1/His-Eya2 binding, biochemical; hits give low values; activity change, % (test concentration not listed); 0.56% of 360,000 active; in the data active = activity change below about -65%; inconclusive = mostly about -30% to -63%; note: % is set by controls: 0 for no effect and ±100 for the full control effect
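Six1/Eya2 binding was read as AlphaScreen signal after compounds were pinned into GST-Six1 plus His-tagged Eya2 (5X stock 250/500 nM) in pH 8.0 Tris/NaCl/TCEP buffer, beads added, then incubated 1 h, 37 C, dark.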
* hit, by the source's call; [ ] = another dose, or the depositor's remark. In the library only some 10% were active in any assay of this set; here they are far more common. Unless noted, calls come from the whole dose curve; as a rule, active = well fitted inhibition curve with a large enough effect; inconclusive = small, poorly fitted or top-dose-only effect; inactive = no such curve, though single readings can be large or run the other way.

For CN1CCN(c2nc3c(c(=O)n(C)c(=O)n3C)n2Cc2cccc3ccccc23)CC1 the results were CtBP-E1A blk 1.9, G9a block 44.7µM*, HP1b chromo inh 5.6%, BAZ2B inh -36.1%, JMJD2A Tudor -20.4% and Six1-Eya2 inh -1.7.
CCN(CC)c1ccc(C(=O)OCC(=O)NC2CCCCC2C)cc1 (centres undefined) was read as CtBP-E1A blk -1.3, G9a block -10.9%, HP1b chromo inh 1.0%, BAZ2B inh 6.9%, JMJD2A Tudor 50.1µM* and Six1-Eya2 inh 3.9.
`CCN(c1ccccc1)S(=O)(=O)c1ccc(Cl)c(NC(=O)COC(=O)c2cc(O)c3ccccc3c2O)c1` gave G9a block inconclusive and BAZ2B inh 50.1µM*.
CCOc1ccc(-n2c(C)cc(/C=N/N(C)C)c2C)cc1 was read as CtBP-E1A blk -22.6, G9a block 44.7µM*, HP1b chromo inh -17.8%, BAZ2B inh inconclusive, JMJD2A Tudor 44.7µM* and Six1-Eya2 inh -15.6.
For COC(=O)c1[nH]c(C)c(/C(O)=C2\C(=O)C(=O)N(CCN(C)C)C2c2cc(OC)ccc2OC)c1C (centres undefined) the results were CtBP-E1A blk -0.9, G9a block 50.1µM*, HP1b chromo inh 28.2%, BAZ2B inh -32.2%, JMJD2A Tudor inconclusive and Six1-Eya2 inh -5.1.
`C=CCNC(=O)CC1Nc2c3ccccc3nc(=S)n2C1=O` (centres undefined) gave CtBP-E1A blk 0.1, G9a block 35.5µM*, HP1b chromo inh 46.4%, BAZ2B inh -21.9%, JMJD2A Tudor 0.0% and Six1-Eya2 inh 0.0.
Screening CCOCCc1nn2c(=O)cc(COC(=O)c3ccccc3NC(=O)c3cccs3)nc2s1 returned G9a block -10.2%[59 µM], HP1b chromo inh -0.9%, BAZ2B inh 1.7% and JMJD2A Tudor -19.9%.
For CCOc1ccc(CCNC(=O)c2nc(-c3cccc(F)c3)n3c2CCCCC3)cc1OCC the results were G9a block 28.2µM*, HP1b chromo inh inconclusive, BAZ2B inh 17.8µM* and JMJD2A Tudor 50.1µM*.
Screening Cc1cccc(Cn2c(SCCN3CCOCC3)nc3c2c(=O)n(C)c(=O)n3C)c1 returned CtBP-E1A blk 6.6, G9a block 44.7µM*, HP1b chromo inh 2.6%, BAZ2B inh 4.9%, JMJD2A Tudor -20.4% and Six1-Eya2 inh 0.8.
Screening CCCCc1ccc(-n2nc3ccc(NC(=O)c4cc5ccccc5o4)cc3n2)cc1 returned G9a block -1.1%[59 µM], HP1b chromo inh 27.4%, BAZ2B inh 0.1% and JMJD2A Tudor -15.0%.
For Cc1c(Cl)cccc1NC(=O)Nc1c[nH]c(=O)[nH]c1=O the results were G9a block 0.9%[59 µM], HP1b chromo inh 25.5%, BAZ2B inh -6.7% and JMJD2A Tudor -15.6%.
For O=C(c1ccccc1)c1c[nH]cc1-c1ccccc1 the results were CtBP-E1A blk -6.0, G9a block -9.3%[59 µM], HP1b chromo inh 21.3%, BAZ2B inh 8.2%, JMJD2A Tudor -2.2% and Six1-Eya2 inh -3.6.
`Cc1cccc(OCCCCn2c(C3CC(=O)N(c4ccc(C)cc4C)C3)nc3ccccc32)c1` (centres undefined) gave G9a block inconclusive, HP1b chromo inh -0.6%, BAZ2B inh inconclusive and JMJD2A Tudor inconclusive.
`O=c1cc(CN2CCc3ccccc3C2)nc2sccn12` gave CtBP-E1A blk -1.4, G9a block 79.4µM*, HP1b chromo inh 41.9%, BAZ2B inh 6.6%, JMJD2A Tudor -5.6% and Six1-Eya2 inh -4.7.
For O=C(/C=C/c1ccc2ccccc2n1)c1cc(Br)ccc1O the results were CtBP-E1A blk -5.0, G9a block 10µM*, HP1b chromo inh 0.2%, BAZ2B inh 56.2µM*, JMJD2A Tudor inconclusive and Six1-Eya2 inh -7.0.
`COc1ccccc1N1CCN(Cc2nc3ccsc3c(=O)[nH]2)CC1` gave CtBP-E1A blk 10.9, G9a block -28.5%[59 µM], HP1b chromo inh 9.1%, BAZ2B inh -7.1%, JMJD2A Tudor 3.55µM* and Six1-Eya2 inh -2.7.
Screening C=CCn1c(Cc2csc(N)n2)nnc1SCC(=O)Nc1ccc(C(=O)OCC)cc1 returned CtBP-E1A blk 7.1, G9a block 16.9%[59 µM], HP1b chromo inh 32.7%, BAZ2B inh 22.4µM*, JMJD2A Tudor 79.4µM* and Six1-Eya2 inh inconclusive.
Screening Cc1cc(NC(=O)CSc2nc3c([nH]c4ccccc43)c(=O)n2-c2cccc(Cl)c2)no1 returned G9a block 15.1%[59 µM], HP1b chromo inh 22.9%[57 µM], BAZ2B inh 3.1% and JMJD2A Tudor -16.5%.
Cn1c(=S)c2[nH]c(SCCC(C)(C)C)nc2n(C)c1=O was read as CtBP-E1A blk -14.6, HP1b chromo inh 0.5%, JMJD2A Tudor 22.4µM* and Six1-Eya2 inh 0.1.
CCn1c2ccccc2c2cc(/C=N/n3cnnc3)ccc21 was read as CtBP-E1A blk -8.7, G9a block 12.8%[59 µM], HP1b chromo inh 15.3%, BAZ2B inh 1.7%, JMJD2A Tudor -18.3% and Six1-Eya2 inh 1.1.
COc1ccc(CNC(=O)Cn2ccc3cc(S(=O)(=O)N4CCCCCC4)ccc32)c(OC)c1 was read as G9a block 2.0%[59 µM], HP1b chromo inh 61.4%, BAZ2B inh -11.7% and JMJD2A Tudor -12.4%.
`COc1cccc(C(=O)Nc2c(C(=O)NC(C)(C)C)oc3ccccc23)c1` gave G9a block 26.4%[59 µM], HP1b chromo inh 81.1%, BAZ2B inh 79.1%[57.1 µM] and JMJD2A Tudor 7.4%.
Screening CCC(C)NC(=O)c1ccc2nc(-c3ccco3)c(-c3ccco3)nc2c1 (centres undefined) returned HP1b chromo inh -23.6%[57 µM] and JMJD2A Tudor -33.8%[57.1 µM].
`CN(C)c1ccc(S(=O)(=O)NCC(=O)OCC(=O)NC(=O)C2CCCCC2)cc1[N+](=O)[O-]` gave CtBP-E1A blk 0.0, G9a block 2.7%[12.7 µM], HP1b chromo inh 8.5%, BAZ2B inh -6.6%, JMJD2A Tudor -15.1% and Six1-Eya2 inh -4.2.
CN(C)c1ccc(C(CNC(=O)c2ccccc2)N2CCc3ccccc32)cc1 (centres undefined) was read as G9a block 12.6µM*, HP1b chromo inh inconclusive, BAZ2B inh 11.2µM* and JMJD2A Tudor 12.6µM*.
`CC(C)C[C@@H](C=O)NC(=O)[C@H](CC(C)C)NC(=O)[C@H](CC(C)C)NC(=O)OCc1ccccc1` gave G9a block 8.91µM*.

Source: PubChem BioAssay
